Source: PubChem
beta cell repl: inducers of beta-cell replication in MIN6 cells | MIN6 cells proliferation, ATPlite luminescence, 48 h; cells starved in 0.2% serum; 100% = growth in 10% serum | proliferation, % at 10 µM | hit rate 0.29% among 330,000 | AID 2380;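 active means compounds whose signal lies at least 3.5 SD above the mean of all wells on their plate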;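 further: 0% = DMSO-treated cells in low-serum medium and 100% = 10% serum control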
FAS TE block: FAS thioesterase (human) inhibition; inhibition, % at 15 µM; hit rate 0.67% among 360,000; AID 602261; P49327; recombinant FAS-TE, OMFH fluorogenic substrate, fluorescence endpoint;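 active means compounds whose normalised, plate-corrected inhibition of enzyme fluorescence in the single-dose primary screen is 50% or more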;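 further: 0% = DMSO with enzyme and 100% = substrate without enzyme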
MPTP inh: inhibitors of mitochondrial permeability transition pore | isolated mouse mitochondria, Ca2+ swelling absorbance, 30 min | hit rate 1.4% among 360,000 | inhibition, % at 10 µM;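 active means inhibition of 50% or more, scaled per plate between neutral and stimulator controls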;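 further: 0% = DMSO wells given calcium and 100% = 1 mM EGTA wells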
NR3A LBD binder: modulates the human NR3A ligand-binding domain. NR3A LBD differential scanning fluorimetry, Tm shift; 0% = protein alone, 100% = glycine-bound protein. Tm shift relative to glycine control, % at 25 µM. hit rate 2.5% among 340,000;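 active means melting temperature shift of at least 10% of the positive control shift, at one fixed dose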
p-CIP stab down: compounds decreasing mouse p/CIP protein stability; F442A p/CIP-EGFP cells, EGFP fluorescence, 16 h; decrease of EGFP signal, % at 10 µM; hit rate 0.01% among 290,000; AID 1984;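 active means EGFP signal decrease of at least 30% at 10 µM or well 3 SD below plate mean, unless failing retest; inactive means the rest, including hits failing retest or dose response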
An asterisk follows results filed as active; / = no result given. In the library only some 4.1% were active in any assay of this set; here they are far more common.

SMILES	beta cell repl	FAS TE block	MPTP inh	NR3A LBD binder	p-CIP stab down
CC(C)c1ccc(NC(=O)c2ccc(NS(C)(=O)=O)cc2)cc1	-3	0	0	20*	-9
COc1ccc(C(=O)N/N=C2/SCC(=O)N2Cc2ccc3c(c2)OCO3)cc1OC	0	-6	0	11*	1
COc1ccc(/C=C/C(=O)Nc2cc(C(F)(F)F)ccc2Cl)cc1	-1	19	3	15*	-8
O=C(COc1ccc(Cl)cc1)Nc1ccc(NC(=O)c2ccco2)cc1	0	-2	2	17*	-4
Cc1ccccc1NP(=O)(c1ccccc1)c1nc2ccccc2s1 (stereo unspecified)	3	-2	0	-2	1
Cc1cc(C)cc(NC(=S)N2CCC(NC(=O)c3ccccc3C)CC2)c1	-1	-3	-1	0	-12
CS(=O)(=O)NCCCNc1ccc(C(F)(F)F)cc1[N+](=O)[O-]	0	-5	2	-1	-15
O=C(CCNC(=O)N1CC(=O)Nc2ccccc21)Nc1ccc(Cl)cc1	-4	-2	0	-1	-3
Cc1cccc([C@@H]2[C@@H]3C(=O)N(Cc4ccccc4)C(=O)[C@@H]3[C@]3(Cc4ccccc4)C(=O)N(c4ccccc4)C(=O)N23)c1	-5	92*	1	3	/
CCCCCC1CC(CC(=O)NC(=S)Nc2ccc([N+](=O)[O-])cc2)C(=O)O1 (stereo unspecified)	-3	21	3	15*	-14
COc1ccc(NC(=O)CSc2ncnc3c2sc2ccccc23)c(OC)c1	2	-2	3	16*	-7
O=C(COC(=O)c1ccc2ncsc2c1)Nc1cccc(Cl)c1	-3	4	0	-2	/
COc1cc(/C=C2/CCc3ccccc3C2=O)cc(OC)c1OC	-3	24	2	-3	2
CC(=O)NC1(C)CCC2CC1C(C)=NC2(C)C (stereo unspecified)	/	-4	0	/	/
COc1ccc(/C=N/NC(=S)Nc2cc(S(=O)(=O)N3CCOCC3)ccc2N2CCOCC2)cc1O	0	13	1	-10	-6
NS(=O)(=O)c1cccc(NC(=O)c2ccccc2NS(=O)(=O)c2ccc(F)cc2)c1	0	4	0	5	4
COc1ccc2nc(SCC(=O)Nc3ccccc3)[nH]c2c1	-4	14	6	17*	-14
CCOC(=O)c1sc(NC(=O)/C=C/c2ccccc2)nc1C	-1	-8	8	10*	-10
CC1(C)CC(=O)C2=C(C1)NC1=C(C(=O)c3ccccc31)C2c1ccccc1 (stereo unspecified)	0	6	34	-7	-6
COc1cccc(C(=O)Nc2ccc3c(c2)OC[C@H](C)N(C(=O)C2CCCC2)C[C@@H](C)[C@@H](OC)CN(C)C3=O)c1	/	/	-2	/	/
O=C(CSCc1ccc(Cl)cc1)Nc1cccc(C(=O)Nc2ccccc2C(=O)O)c1	-1	-6	1	10*	5
Cn1c2ccccc2c2cc(/C=N/NC(=O)c3ccc(N)cc3)ccc21	-2	-2	0	17*	-8
O=C(NCc1csc(-c2cccs2)n1)C1CCC1	-3	-2	1	4	-6
CCc1nc(SCC(=O)N2CCN(c3ccccc3)CC2)c2c(=O)n(C)c(=O)n(C)c2n1	/	/	/	/	-8
O=C(O)c1ccc(/C=N/N2CCN(Cc3cccc4ccccc34)CC2)cc1	-4	0	-1	192*	-7
SMILES	beta cell repl	FAS TE block	MPTP inh	NR3A LBD binder	p-CIP stab down
CCOC(=O)C1(CC2CCCCO2)CCN(C(=O)Nc2ccc(C)c(C)c2)CC1 (stereo unspecified)	2	1	0	-6	3
NS(=O)(=O)c1ccc(N2N=C(c3ccc(Br)cc3)CC2c2ccc(F)cc2)cc1 (stereo unspecified)	-7	17	4	39*	-15
COc1ccc(N2CCN(c3cc(C(=O)Nc4cc(OC)c(OC)c(OC)c4)ncn3)CC2)cc1OC	/	4	-3	/	/
Cc1ccc(C)c(C(=O)CCC(=O)N2CCN(c3cccc(C(F)(F)F)c3)CC2)c1	-3	26	2	4	/
Cc1ccc(S(=O)(=O)NCC(c2ccco2)N2CCc3ccccc32)cc1 (stereo unspecified)	-3	24	0	15*	/
CCNC(=O)N(C)c1c(CC)nc2ccc(C(=O)N3CCN(S(=O)(=O)CC)CC3)cn12	/	-4	0	/	/
COc1ccc(C(=O)C(C)OC(=O)c2cccc(S(=O)(=O)Nc3cc(Cl)c(OC)cc3OC)c2)cc1 (stereo unspecified)	0	57*	44	-20	-16
CCCCCCOC(=O)CC1CC(C(C)=O)C1(C)C (stereo unspecified)	/	3	1	2	/
CCCNC(=O)c1ccc(N2CCC3(CC2)CC(c2cccc(Br)c2)=NO3)c(NC(=O)c2ccc(Br)cc2)c1	-4	3	1	0	/
O=C(COC(=O)c1c2c(nc3ccccc13)/C(=C\c1cccs1)CCC2)Nc1ccccc1	-5	36	8	17*	1
Cc1ccc(OCC(=O)N(Cc2ccc(N(C)C)cc2)C2CCS(=O)(=O)C2)cc1 (stereo unspecified)	2	-2	-4	17*	0
O=C1[C@H]2[C@@H](c3ccc(F)cc3)N3C(=O)N(c4cccc(F)c4)C(=O)[C@@]3(Cc3ccccc3)[C@H]2C(=O)N1C1CCCCC1	-5	46	2	-3	/
O=C(Nc1ccc(F)cc1)Nc1sccc1-c1nc2ccccc2s1	-1	5	44	31*	-15
O=[N+]([O-])c1ccc(-c2ccc(/C=N/Nc3nc(N4CCCC4)nc(N4CCCC4)n3)o2)cc1	-6	-40	0	1	-27
Cc1cc(C)cc(NC(=O)c2ccc(NC(=O)c3ccco3)cc2)c1	1	15	1	18*	2
CCc1ccc2[nH]c3nc(N/N=C/c4cccc(O)c4)nnc3c2c1	-2	-2	1	18*	-8
CCNS(=O)(=O)c1ccc(NC(=O)Nc2ccccc2OC)cc1	3	0	-1	14*	-4
NC(=S)NNC(=O)c1cc(C(F)(F)F)cc(C(F)(F)F)c1	-1	-2	4	31*	-7
O=C(Nc1ccc(NC(=S)NC(=O)c2cccs2)cc1)c1ccco1	-2	4	1	13*	-8
Cc1ccccc1NC(=O)COC(=O)c1ccc(CSc2ccc(Cl)cc2)cc1	0	-9	3	12*	-9
O=C(/C=C/c1cccc([N+](=O)[O-])c1)Nc1ccc(NC(=O)c2cccs2)cc1	0	0	2	25*	-7
COc1ccc(OC)c(S(=O)(=O)N/N=C(/C)c2c[nH]c3ccccc23)c1	-2	-2	1	25*	8
O=c1c2ccccc2nc(COc2ccccc2)n1/N=C/c1c[nH]c2ccccc12	3	-6	3	25*	-2
O=C(COc1ccc(/C=N/NC(=O)c2ccncc2)cc1)Nc1cccc([N+](=O)[O-])c1	-1	6	0	16*	-16
CC(C)(Oc1ccc(Br)cc1Cl)C(=O)Nc1ccon1	1	4	0	13*	-12
CC(C)NS(=O)(=O)c1ccc(OCC(=O)NCc2ccccc2)cc1	-2	0	-2	11*	-15
CC(=O)c1ccc(Nc2nc(C(N)CCc3ccccc3)cs2)cc1 (stereo unspecified)	/	-1	2	/	/
